The whole screen tested about 13,000 compounds, of which about 3,200 (25%) showed an effect of 50% or more. The list shows a part of the results.

The % Inhibition is the relative decrease from the control value, in per cent.

For this test, the system named is P. falciparum stage V gametocytes. Details: BacTiter-Glo ATP luminescence viability of purified stage V gametocytes in 384-well plates, per cent inhibition versus DMSO. To be noted: 48 h, 5 µM; inhibitor.
With `O=C(Nc1cccc(CN2CCCN(Cc3cccc(O)c3)CC2)c1)c1ccc(Cl)c(Cl)c1` [TCMDC-141831], the “% Inhibition” value is on record as -42.16%.
For `COc1ccc(N2C(=O)C3C(C2=O)C2(C)c4ccccc4C3(C)c3ccccc32)c([N+](=O)[O-])c1` (centres unmarked) [TCMDC-125621] the value was 9.788%.
Regarding `CCN(CC)CCN(Cc1ccc(-c2ccc(C(F)(F)F)cc2)cc1)C(=O)Cn1c(CCc2cccc(F)c2F)nc(=O)c2cc(F)c(F)cc21` [TCMDC-141089], the “% Inhibition” value came out at 67.52%.
Turning to `O=C(Nc1ccc(Cl)cc1)Nc1cccc(CCNCc2ccccc2)c1` [TCMDC-141913], the “% Inhibition” value is reported as 74.03%.
As for `CCN(CCN(C)C)Cc1ccc(-c2ccc(NS(=O)(=O)c3cccc(Cl)c3)cc2)cc1` [TCMDC-136601], the “% Inhibition” value turned out to be 2.097%.
For `CC(C)CC(C)NC(=O)C1Cc2c([nH]c3ccc(F)cc23)C2(CCN(Cc3ccccc3)CC2)N1` (centres unmarked) [TCMDC-141304] the value was -71.76%; for `O=C(Nc1ccc(Cn2ncc(N3CCCNCC3)c(Cl)c2=O)cc1)Nc1cc(C(F)(F)F)cc(C(F)(F)F)c1` [TCMDC-133327], -39.39%; for `COc1cccc(C(=O)C2CC2CN(C)CC(O)c2cc(C)c(OC)cc2C)c1` (centres unmarked) [TCMDC-136802], 18.93%.
As for `Cn1nccc1C(=O)NCCNCc1ccc(-c2ccc(-c3nc4cc(C(F)(F)F)ccc4[nH]3)cc2)cc1.O=C(O)C(F)(F)F` [TCMDC-133013], the figure is -32.96%.
For `N#Cc1ccc(CNCCCCCCCNCc2ccc(-c3ccccc3)cc2)cc1` [TCMDC-140407] the value was 71.46%; for `CN1CCC(NCc2ccc(-c3cccc(S(=O)(=O)NCCc4ccccn4)c3)cc2)CC1` [TCMDC-132239], 62.99%; for `Oc1ccc2[nH]c(-c3ccc(OC(F)(F)F)cc3)nc2c1CNC1CCCC1` [TCMDC-136530], -82.26%.
Regarding `Cn1cnc(CCNC(=O)c2ccc(-c3cccc(-c4nc5cc(F)ccc5[nH]4)c3)cc2)c1` [TCMDC-132497], the “% Inhibition” value came out at -1.156%.
As to `CCCCCCCC/C=C\CCCCCCCC(=O)NCc1ccc(O)c(OC)c1` [TCMDC-124289], the “% Inhibition” value was 45.72%.
For `O=C1OC2(CN1CC1CCN(Cc3ccc(-n4ccnc4)cc3)C1)c1ccccc1-c1ccccc12` (centres unmarked) [TCMDC-136314] the value was 22.25%; for `CCOc1ccc2c(c1)OC(c1ccccc1)(C(F)(F)F)NC2=O` (centres unmarked) [TCMDC-123632], 18.25%.
Turning to `COc1ccc(C(=O)CC(=O)c2ccc(OC)cc2OC)c(OC)c1` [TCMDC-123465], the “% Inhibition” value amounted to 12.1%.
As to `Cc1onc(-c2c(F)cccc2Cl)c1C(=O)Nc1ccccc1I` [TCMDC-125644], the “% Inhibition” value is reported as -7.209%.
Consider `COc1ccc2nccc(N3CCC(SCCNS(=O)(=O)c4ccc5c(c4)OCCO5)C3)c2n1` (stereo not drawn) [TCMDC-134549], for which the “% Inhibition” value is -1.611%.
For the compound `CN(C)CCN(C)Cc1ccc(-c2ccc3c(Nc4ccc(F)cc4Cl)ccnc3c2)o1` [TCMDC-138447], the “% Inhibition” value is 57.57%.
With `CCOC(=O)CCCCOc1c(OC)cc(Cc2cnc(N)nc2N)cc1OC` [TCMDC-137291], the “% Inhibition” value is on record as 2.332%.
Consider `CN1CCC(N2CCN(C(=O)c3cccc(-c4cccc(-c5nc6ccccc6[nH]5)c4)c3)CC2)CC1` [TCMDC-132312], for which the “% Inhibition” value was 7.191%.
For `O=C(NC1CCN(Cc2ccccc2)CC1)c1ccc(-c2nc3cc(Cl)c(Cl)cc3[nH]2)s1` [TCMDC-140086] the value was -3.887%; for `CC(C)NCc1cccc(-c2ccc(NC(=O)c3ccc(C#N)cc3)cc2)c1` [TCMDC-132669], -2.892%.
As for `O=C(Nc1cccc(CN2CCCN(Cc3ncc[nH]3)CC2)c1)c1ccc(-c2ccccc2)cc1` [TCMDC-141849], the figure is 12.11%; as for `Cc1cc(N2CCCC2)nc(Nc2ccc(NC(=O)Cc3ccccc3)cc2)n1` [TCMDC-124967], -3.146%.
Consider `COc1ccc2ncc(F)c(CCN3CCC(NCc4ccc5c(c4)CCO5)CC3)c2n1` [TCMDC-135491], for which the “% Inhibition” value was 11.83%.
For `CC1CN=C(c2ccc(NC(=O)Nc3ccc(C4=NCC(C)N4)cc3)cc2)N1` (stereo not drawn) [TCMDC-137210] the value was -10.63%; for `CC(C)C1c2ccc(O)cc2CC2C(=O)N(C3CCCCC3)C(=O)N21` (centres unmarked) [TCMDC-138120], 28.46%; for `CCN(CC)CCN(Cc1ccc(-c2ccc(C(F)(F)F)cc2)cc1)C(=O)Cn1c(CCc2c(F)cccc2F)nc(=O)c2ccccc21` [TCMDC-140950], 87.94%.
As for `O=C(NCCc1cccc(F)c1)c1ccc(N2CCN(c3ccncc3)CC2)cn1` [TCMDC-135153], the figure is 19.99%; as for `Cc1[nH]c(C)c(-c2ccc(C(F)(F)F)cc2)c(=O)c1Br` [TCMDC-137429], 90.2%; as for `CN1CCCN(Cc2cccc(-c3cccc(NC(=O)c4ccc(Cl)cc4)c3)c2)CC1` [TCMDC-132653], 14.2%.
As for `Cc1ccc(NC(=O)c2ccc(-c3cc4cc(Cl)c(Cl)cc4[nH]3)cc2)cc1OCCN1CCCC1` [TCMDC-141289], the figure is 43.64%.
With `CNC(=O)c1cnc(Nc2ccc(N3CCN(C)CC3)cc2)nc1Nc1cccc(OC)c1` [TCMDC-141383], the “% Inhibition” value is recorded as 85.81%.
For `CCNc1cc(C(=O)N[C@@H](Cc2ccccc2)[C@H](O)CNCc2cccc(-n3ccnc3)c2)cc(N2CCCC2=O)c1` [TCMDC-141686] the value was 34.28%; for `CN(C)C(CNC(=O)c1cc(-c2ccncc2)c(-c2ccc(NC(=O)Nc3ccccc3)cc2)o1)c1ccccc1` (stereo not drawn) [TCMDC-135763], 0.5152%.
Regarding `COc1ccc2nccc(NC(=O)N3CCC(NCCOc4cc(F)cc(F)c4)CC3)c2n1` [TCMDC-140666], the “% Inhibition” value is reported as 29.69%.
As for `CCC(C)(C)c1ccc(OCC(O)CN2CCCCC2)c(C(C)(C)CC)c1` (centres unmarked) [TCMDC-123833], the figure is 2.758%.
With `CN1CCN(Cc2ccc(OCc3cccc(COc4ccc(CN5CCN(C)CC5)cc4I)c3)c(I)c2)CC1` [TCMDC-137239], the “% Inhibition” value amounted to 60.02%.
For the compound `Cc1cc(=O)c(-c2ccc(OCCSc3ccc(C(F)(F)F)cn3)cc2)c(C)[nH]1` [TCMDC-135289], the “% Inhibition” value was 67.89%.
As for `CS(=O)(=O)c1ccc(CNCc2cccc(-c3cccc(-c4nc5cc(C(F)(F)F)ccc5[nH]4)c3)c2)cc1.O=C(O)C(F)(F)F` [TCMDC-132899], the figure is -4.854%.
As for `CN(c1ccc2c(c1)nc(NC(=O)C1(c3cc(F)ccc3F)CC1)n2C)c1ccnc(Nc2cccc(CS(C)(=O)=O)c2)n1` [TCMDC-141964], the figure is -60.83%; as for `COc1cc(Nc2ncc3c(C)nc(-c4cccc(Nc5ccc(CN6CCS(=O)(=O)CC6)cc5)c4)n3n2)cc(OC)c1OC` [TCMDC-136003], 62.52%.

Values taken from paper PMC4552634, “A New Set of Chemical Starting Points with Plasmodium falciparum Transmission-Blocking Potential for Antimalarial Drug Discovery” (PLoS ONE, 2015).
